Screening data as filed in PubChem BioAssay.
This is a sample that favours compounds with a hit; in the whole collection about 4.1% have one here.
DAX1 inh-1 – DAX1 (NR0B1) inhibitors on StAR promoter, primary screen, cell-based, luminescence, SF-1 (NR5A1), full-length DAX-1. HEK293T StAR-luciferase reporter, SF-1/DAX-1 repression relief. inhibition, % at 6.8 µM. 370,000 tested, 1.1% active. AID 652010, 2013;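 active = inhibition above the mean over all tested compounds plus 3 SD, cut at about 3.6% in these data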;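 note: 0% = DAX-1 cells with DMSO and 100% = cells lacking DAX-1 with DMSO; higher inhibition means more luminescence from relief of DAX-1 repression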
hgDAF-12 ag – H. glycines DAF-12 receptor agonists, primary screen, cell-based, luminescence, HEK293, GAL4 fusion, UAS-luciferase. Nuclear hormone receptor DAF-12 (Heterodera glycines), GAL4 fusion. HEK293 GAL4-hgDAF12 UAS-luciferase reporter, agonist luminescence; normalized to butyrate control. activation, % at 6.8 µM. 370,000 tested, 1.8% active. AID 687014, 2013;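 active = activation above a cutoff set at the mean of all screened compounds plus 3 SD, cut at about 10% in these data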;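 note: 0% = DMSO wells and 100% = sodium butyrate wells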
DAX1 inh-2 – DAX1 (NR0B1) inhibitors, primary screen, cell-based, HEK293, Gal4-DAX1, luciferase luminescence; Nuclear receptor subfamily 0 group B member 1 (Homo sapiens), P51843; HEK293 Gal4-DAX1 luciferase reporter; inhibition, % at 6.75 µM; 340,000 tested, 0.99% active;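 active = inhibition above the mean over all tested compounds plus 3 SD, cut at about 4.2% in these data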;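 note: 0% = DAX1-transfected cells with DMSO and 100% = empty-vector control cells with DMSO; inhibition shows as a rise in luminescence from relieved DAX1 repression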
Target sequence (P51843 207-470 limits assumed): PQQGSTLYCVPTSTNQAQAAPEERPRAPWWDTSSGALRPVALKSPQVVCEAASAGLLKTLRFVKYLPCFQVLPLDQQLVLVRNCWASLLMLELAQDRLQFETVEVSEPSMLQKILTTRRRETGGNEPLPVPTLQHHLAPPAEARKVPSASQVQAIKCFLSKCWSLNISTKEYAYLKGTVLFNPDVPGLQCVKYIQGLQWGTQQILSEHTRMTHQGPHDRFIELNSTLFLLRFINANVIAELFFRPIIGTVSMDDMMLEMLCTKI
ssDAF12 agonist – S. stercoralis DAF-12 nuclear receptor activators, primary screen, cell-based, luminescence, HEK293, GRIP1 co-expression, lit1-tk-luc; Nuclear hormone receptor DAF-12 (Strongyloides stercoralis); HEK293 ssDAF-12/GRIP1 lit1-tk-luc reporter; % of 3 µM dafachronic acid response; activation, % at 6.8 µM; 370,000 tested, 1% active; AID 652126, 2013;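 active = activation above the mean over all tested compounds plus 3 SD, cut at about 0.9% in these data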;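 note: 0% = DMSO-only wells and 100% = 3 µM delta7-dafachronic acid wells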
hcDAF-12 act – H. contortus DAF-12 nuclear receptor activators, primary screen, cell-based, luminescence, HEK293, lit1-tk-luc reporter; HEK293 hcDAF-12 lit1-tk-luc reporter; 0% DMSO, 100% Δ7-dafachronic acid; activation, % at 6.8 µM; 370,000 tested, 1.4% active; AID 652067, 2013;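 active = activation above the mean of all tested compounds plus 3 SD, cut at about 5.5% in these data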;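 note: 100% = response to 3 µM Δ7-dafachronic acid high control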
DAX1 conf – DAX1 (NR0B1) inhibitors relieving SF-1 repression, confirmation, cell-based, luminescence, HEK293T, full-length DAX-1, SF-1 activated StAR promoter. shares compounds with DAX1 inh-1. HEK293T StAR-promoter luciferase reporter, SF-1/DAX-1 repression. inhibition, % at 6.8 µM. 2,400 tested, 87% active. AID 652134, 2013;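 active = inhibition above the average of every tested compound plus 3 SD, cut at about 3.8% in these data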;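 note: 0% = DAX-1 cells with DMSO and 100% = no DAX-1 control cells with DMSO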
SF1 AF2mut Luc – StAR reporter signal changes without DAX1, counter-screen for DAX1 inhibitor project, cell-based, luminescence, AF-2 mutant SF-1, transactivation. HEK293 StAR-luciferase, SF-1 AF2 mutant. shares compounds with DAX1 inh-1. inhibition, % at 6.8 µM. 2,400 tested, 78% active;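 active = inhibition above the mean of all tested compounds plus 3 SD, cut at about 3% in these data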;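 note: 0% = DAX-1 transfected cells with DMSO and 100% = cells without DAX-1 with DMSO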
* = called active by the depositor; / = no result given.

SMILES	DAX1 inh-1	hgDAF-12 ag	DAX1 inh-2	ssDAF12 agonist	hcDAF-12 act	DAX1 conf	SF1 AF2mut Luc
O=C(NCCCc1ccccc1)O[C@@H]1CC[C@@]23CCCN2C(=O)CCC[C@H]3C1	/	-3	/	-2	-2	/	/
O=C(N[C@H]1CC[C@@H]2SC[C@@H](C(=O)O)N2C1=O)OCC1c2ccccc2-c2ccccc21	-1	0	/	-1	-1	/	/
CSc1ccccc1OCc1cc(C(=O)N2CCSCC2)no1	5.3*	12*	2	-1	5	5.4*	3.4*
C=CCN(CC=C)C(=O)C(=O)c1ccn(-c2c(C)csc2C(=O)OC)c1	0	-1	-1	0	-1	/	/
O=C(N/N=C/C(Br)=C\c1ccccc1)c1n[nH]c2c1CCC2	4.7*	1	-1	1.9*	5	21*	-4
N#CCC(=O)N/N=C\c1cccc(OC/C=C/c2ccccc2)c1	13*	11*	-2	0	2	14*	6.9*
N#Cc1c(NC(=O)/C=C/c2ccco2)sc2c1CCCC2	5.1*	6	2	1	6.2*	31*	-6
O=C(NCc1ccccc1)OC1CC2CC1[C@H]1CCCCN1C2 (stereo partly specified)	0	3	/	-1	-2	/	/
Cn1c(=O)cc(OCC(=O)N2CCC(N3CCCCC3)CC2)c2ccccc21	2	1	2	-1	0	/	/
COc1ccc(C(CNC(=O)c2cccc(S(=O)(=O)Nc3ccccc3OC)c2)N2CCCCC2)cc1 (stereo unspecified)	6.9*	2	2	-1	0	5.9*	4.2*
CCOC(=O)C1CCN(C(=O)c2cc3cc4ccc(C)cc4nc3o2)CC1	7.5*	7	0	0	2	8.0*	4.9*
Cc1ccc(NC(=O)CCc2c(C)nn(-c3ccc(N4CCCCC4)nn3)c2C)cc1F	10*	11*	0	0	1	8.2*	4.0*
CC(C)OC(=O)C1=CNCC(C)(C)c2c1[nH]c1cc(F)ccc21	/	2	/	0	3	/	/
O=C(Nc1ccc(O)cc1)c1ccc2c(c1)C(=O)N(N1C(=O)c3ccccc3C1=O)C2=O	-1	-1	1	-1	0	/	/
O=C(OCC(=O)N1CCCCCC1)c1ccccc1Br	4.5*	12*	2	0	5.7*	10*	5.3*
CCCc1nc2cc(C)c(Br)c(C)n2c1Cc1ccc(OC)cc1C	-2	3	/	0	3	/	/
O[C@H](COc1ccc(OC(F)(F)F)cc1)CN1CCC(C(O)(c2ccccc2)c2ccccc2)CC1	-2	-2	/	-2	-3	/	/
CCN(CC)S(=O)(=O)c1ccc(NC(=O)c2ccc(N3CCCC3=O)cc2)cc1	-3	-5	-5	-2	-3	/	/
CCN(CC)C(=O)CC[C@H]1CC[C@]2(CCCN(C(=O)c3ccc4ccccc4n3)C2)O1	0	-1	/	-1	-2	/	/
COC(=O)CCC(=O)N1C2=NC3=C(C(=O)N(Cc4ccc5c(c4)OCO5)C3=O)C3N(C)c4ccccc4[C@]23C[C@H]1CO (stereo partly specified)	-1	1	/	-1	-1	/	/
Cc1cc(NC(=O)COc2ccc3ccccc3c2Br)no1	6.0*	9	1	-1	3	5.6*	6.0*
CCCCCCCCN1C(=O)[C@@H](CC(=O)N2CCN(C(=O)c3ccco3)CC2)C[C@@]2(C(=O)OC)C1=C[C@H](C(C)C)O[C@@H]2C1CC1	-2	2	/	-1	0	/	/
O=C(CNC(=O)c1cccs1)c1ccc(F)cc1	4.7*	13*	1	0	5	16*	6.9*
Nc1ccc(C#Cc2ccc3oc4ccccc4c(=O)c3c2)cc1	0	5	-2	-2	-1	/	/
CC1Sc2ccc(C(=O)OCc3ccccc3Cl)cc2NC1=O (stereo unspecified)	6.1*	6	2	-1	2	7.3*	5.9*
SMILES	DAX1 inh-1	hgDAF-12 ag	DAX1 inh-2	ssDAF12 agonist	hcDAF-12 act	DAX1 conf	SF1 AF2mut Luc
O=C(NCCc1ccccc1)c1ccc([N+](=O)[O-])cc1	5.3*	10	-2	1	6	13*	7.1*
Cc1cnc(NC(=O)Cc2cccs2)s1	0	1	-2	-1	0	/	/
Cc1ccc(NC(=O)c2ccc3c(c2)OCCO3)nc1	6.1*	12*	-1	0	1	3	1
O=C(Cn1ncc(N2CCOCC2)c(Br)c1=O)c1ccc(Cl)cc1	1	-1	1	-2	1	/	/
Cc1ccc(NC(=O)c2cnccn2)nc1	4.6*	8	1	-1	5	5.0*	3.3*
Cc1cc(N=O)no1	2	6	/	-1	-2	/	/
CCOc1ccccc1N1CC(C(=O)NCCC2=CCCCC2)CC1=O (stereo unspecified)	5.2*	9	2	-1	4	4.1*	3.3*
CCCC#Cc1ccc(CC[C@H]2O[C@H]3CC[C@@H](CO)O[C@H]3C[C@H]2NC(=O)CN2CCOCC2)cc1	0	-2	/	-1	1	/	/
CCOC(=O)[C@@]12CCCC3=C1N(CCC3)C(=O)[C@H]2CC(=O)NCc1ccc(OC)c(OC)c1	-1	-1	/	-1	-2	/	/
CNS(=O)(=O)c1ccc(NC(=O)c2ccoc2C)cc1	0	2	1	-1	1	/	/
O=C(NNC(=S)Nc1ccccc1Cl)c1ccccc1Cl	11*	10	2	0	5	11*	6.7*
O=C(c1ccc2nc(Cc3ccccc3F)oc2c1)N1CC[C@H](O)C1	6.2*	6	0	-1	4	5.9*	1
CC1CCCN(c2ccc3nc4ccccc4c(=O)n3n2)C1 (stereo unspecified)	4.7*	11*	-2	0	4	7.8*	3.5*
O=C(CN1CCN(c2ccccc2O)CC1)NC(=O)NCc1ccco1	1	-1	1	-1	-1	/	/
